Residual activity data for 19 compounds are collected here from ChEMBL document CHEMBL2218924, “A broad activity screen in support of a chemogenomic map for kinase signalling research and drug discovery” (Biochem J, 2013).

By residual activity is commonly meant the signal under treatment as a percentage of the control signal.

This assay deals with Serine/threonine-protein kinase PAK 2 (Homo sapiens) (UniProt Q13177). As to conditions: at 10 µM.
Chain of Serine/threonine-protein kinase PAK 2 (Homo sapiens) (Q13177 whole entry): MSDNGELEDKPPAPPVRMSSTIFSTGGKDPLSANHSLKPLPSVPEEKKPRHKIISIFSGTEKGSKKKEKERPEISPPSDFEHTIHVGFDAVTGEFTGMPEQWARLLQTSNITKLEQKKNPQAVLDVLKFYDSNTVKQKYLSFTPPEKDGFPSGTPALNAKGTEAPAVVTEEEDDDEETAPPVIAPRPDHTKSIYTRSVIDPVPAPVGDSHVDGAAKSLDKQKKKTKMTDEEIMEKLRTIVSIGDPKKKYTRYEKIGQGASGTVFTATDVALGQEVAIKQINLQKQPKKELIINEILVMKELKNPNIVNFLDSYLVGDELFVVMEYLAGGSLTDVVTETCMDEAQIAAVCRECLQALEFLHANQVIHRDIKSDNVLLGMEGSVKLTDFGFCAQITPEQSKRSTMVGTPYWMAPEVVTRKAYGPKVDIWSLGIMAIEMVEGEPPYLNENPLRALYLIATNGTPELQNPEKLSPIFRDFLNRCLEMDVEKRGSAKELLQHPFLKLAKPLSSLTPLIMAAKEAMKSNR
Take `COc1cc2ncnc(Nc3cccc(Cl)c3)c2cc1OC`: the residual activity amounted to 111%.

As for `O=C1Cc2c([nH]c3ccc(Br)cc23)-c2ccccc2N1`, the residual activity is 75%. The value for `O=C1NC(=O)C(c2cn(CCCO)c3ncccc23)=C1c1cnccn1` was 99%.

As for `CC(C)(C)n1nc(Cc2cccc3ccccc23)c2c(N)ncnc21`, the residual activity was determined as 49%.

For the compound `O=C1Cc2c([nH]c3ccc([N+](=O)[O-])cc23)-c2ccccc2N1`, the residual activity came out at 30%. The value for `O=c1cc(N2CCOCC2)oc2c1ccc1ccccc12` was 89%. The value for `Nc1ncnc2c1c(-c1ccc(Oc3ccccc3)cc1)cn2C1CCCC1` was 61%; that for `Cn1sc(=O)n(Cc2ccccc2)c1=O` was 91%. Regarding `CCCC(=O)Oc1ccc2[nH]c(C(=O)c3cc4ccccc4[nH]3)cc2c1`, the residual activity was found to be 86%. The value for `O=C1NC(=O)c2c1c1c3ccccc3[nH]c1n1cncc21` was 89%; that for `Nc1ncnc2[nH]nc(Nc3ccc(F)cc3)c12` was 109%; that for `NC(=O)Nc1sc(-c2ccc(F)cc2)cc1C(N)=O` was 71%.

As to `O=C1Nc2ccc(Cl)cc2/C1=C/c1cc(Cl)c(O)c(Cl)c1`, the residual activity worked out at 75%. As to `Nc1ncnc2c1cnn2-c1ccccc1`, the residual activity turned out to be 97%. The value for `O=C(c1cc2cc(O)ccc2[nH]1)c1cc2cc(O)ccc2[nH]1` was 83%; that for `COc1cc2nccc(Oc3ccc(NC(=S)NC(=O)c4ccccc4C)cc3)c2cc1OC` was 87%. Regarding `O=c1cc(N2CCNCC2)oc2c(-c3ccccc3)cccc12`, the residual activity was determined as 80%. Take `CC(C)c1nn(-c2c(Cl)cccc2Cl)c2nc(Cc3ccc(OCCO)cc3)[nH]c(=O)c12`: the residual activity amounted to 69%. For `O=C(O)/C=C/c1cc(Br)c(Br)c(Br)c1Br`, the residual activity stood at 95%.
